# Results as given in PubChem BioAssay AID2284076 (EPA ToxCast).
# The source made the active and inactive calls. How the source made its calls: active means hit-call score of the fitted dose curve at least 0.9, where 1 is the maximum; inactive means score below 0.9.
# Molecular target: human EphA1 Receptor Tyrosine Kinase, EPHA1 (gene 2041) (UniProt P21709)
# Test: ERF_FR_ENZ_hEPHA1: Eurofins (ERF) Enzymatic Radiometric [Km ATP] KinaseProfiler LeadHunter Assay for human EphA1 Receptor Tyrosine Kinase
# Description: ERF_FR_ENZ_hEPHA1 is a biochemical, single-readout assay that uses extracted gene-proteins in a cell-free assay. Measurements were taken 0.5 hour after chemical dosing in a 96-well plate. See EphA1 Human RTK Kinase Enzymatic HTRF Assay [Km ATP], Cerep.ERF_FR_ENZ_hEPHA1 is an assay component calculated from the ERF_FR_ENZ_hEPHA1 assay. It is designed to measure enzyme activity using a type of enzyme reporter as detected by fluorescence intensity with HTRF technology.Data from the assay component ERF_FR_ENZ_hEPHA1 was analyzed at the assay endpoint, ERF_FR_ENZ_hEPHA1, in the positive analysis fitting direction relative to DMSO as the negative control and baseline of activity. Using a type of enzyme reporter, loss-of-signal activity can be used to understand changes in enzymatic activity as they relate to gene EPHA1. To generalize the intended target to other relatable targets, this assay endpoint is annotated to the kinase intended target family, where the subfamily is receptor tyrosine kinase.
# EphA1 (h) is incubated with 8 mM MOPS pH 7.0, 0.2 mM EDTA, 250 uM […], 10 mM MgAcetate and [gamma-33P]-ATP (specific activity and concentration as required). The reaction is initiated by the addition of the Mg/ATP mix. After incubation for 40 minutes at room temperature, the reaction is stopped by the addition of phosphoric acid to a concentration of 0.5%. […]
# Sequence of human EphA1 Receptor Tyrosine Kinase, EPHA1 (gene 2041) (P21709 whole entry, looked up): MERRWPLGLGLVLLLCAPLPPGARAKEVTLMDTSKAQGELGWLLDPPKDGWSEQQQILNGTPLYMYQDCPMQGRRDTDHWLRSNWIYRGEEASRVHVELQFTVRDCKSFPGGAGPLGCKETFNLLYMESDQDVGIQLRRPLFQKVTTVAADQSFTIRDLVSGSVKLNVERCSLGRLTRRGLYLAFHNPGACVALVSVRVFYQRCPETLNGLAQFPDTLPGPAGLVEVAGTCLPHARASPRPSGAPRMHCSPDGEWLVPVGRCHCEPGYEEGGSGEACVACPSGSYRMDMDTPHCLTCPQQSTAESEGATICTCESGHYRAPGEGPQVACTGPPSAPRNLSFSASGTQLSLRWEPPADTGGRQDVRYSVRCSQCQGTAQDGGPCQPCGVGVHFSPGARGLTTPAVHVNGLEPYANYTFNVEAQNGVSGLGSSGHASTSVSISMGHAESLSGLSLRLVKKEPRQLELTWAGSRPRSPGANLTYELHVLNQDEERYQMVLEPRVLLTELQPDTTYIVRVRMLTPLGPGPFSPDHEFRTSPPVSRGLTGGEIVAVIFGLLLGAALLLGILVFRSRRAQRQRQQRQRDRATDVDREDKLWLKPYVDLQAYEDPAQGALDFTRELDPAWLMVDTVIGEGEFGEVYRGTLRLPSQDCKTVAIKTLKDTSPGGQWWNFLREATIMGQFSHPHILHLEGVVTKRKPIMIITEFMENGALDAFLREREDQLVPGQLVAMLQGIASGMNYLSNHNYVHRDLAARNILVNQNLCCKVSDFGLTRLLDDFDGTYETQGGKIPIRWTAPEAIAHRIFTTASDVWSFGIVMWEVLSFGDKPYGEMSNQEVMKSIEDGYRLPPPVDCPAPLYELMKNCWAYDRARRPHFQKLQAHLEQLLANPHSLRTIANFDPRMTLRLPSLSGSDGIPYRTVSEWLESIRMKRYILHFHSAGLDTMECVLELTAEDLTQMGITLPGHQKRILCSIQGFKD
row,SMILES,outcome
1,O=C(/C=C/c1ccc(O)cc1)CC(=O)/C=C/c1ccc(O)cc1,inactive
